Source: the supplement of paper PMC3334620
Over roughly 33,000 sequences, “E-score (-0.5 to 0.5)” has its median near -0.016; the highest 2% begin near 0.32. What follows is part of a selection rich in the highest values, with near analogues and random picks from the rest.

molecular target: T1, Stp1 (UniProt B3LFK1); experiment: PBM E-score (8-mer binding enrichment) (E-score (-0.5 to 0.5)); higher = stronger / more preferred TF binding; settings: protein concentration: 200 nM; construct: GST-full length
T1 sequence: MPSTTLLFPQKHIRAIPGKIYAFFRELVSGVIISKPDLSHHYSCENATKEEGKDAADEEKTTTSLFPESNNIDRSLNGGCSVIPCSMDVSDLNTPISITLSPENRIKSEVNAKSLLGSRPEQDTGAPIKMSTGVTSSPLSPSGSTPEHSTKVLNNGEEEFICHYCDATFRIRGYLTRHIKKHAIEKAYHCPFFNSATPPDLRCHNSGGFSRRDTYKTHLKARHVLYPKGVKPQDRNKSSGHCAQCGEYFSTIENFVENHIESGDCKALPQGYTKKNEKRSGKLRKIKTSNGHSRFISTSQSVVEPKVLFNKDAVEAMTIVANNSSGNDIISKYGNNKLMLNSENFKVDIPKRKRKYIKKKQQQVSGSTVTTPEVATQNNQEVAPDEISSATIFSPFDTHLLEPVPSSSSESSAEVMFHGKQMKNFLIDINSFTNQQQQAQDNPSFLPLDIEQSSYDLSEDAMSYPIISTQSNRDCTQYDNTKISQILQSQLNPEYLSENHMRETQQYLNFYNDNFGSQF
Summary of the method: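 Using PURExpress in vitro transcription/translation, GST-tagged yeast transcription factors were made in full-length or DNA-binding-domain form. These were applied at about 100-200 nM to double-stranded universal all-10-mer Agilent arrays, and bound protein was detected with fluorescent anti-GST. Scans were normalised with masliner before the Universal PBM Analysis Suite assigned E-scores to ungapped eight-base words pooled with their reverse complements.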

Row | Sequence | PBM E-score
1 | GAAAAGAA | 0.0978
2 | AGGCTTGC | -0.31
3 | CCGAGCCA | -0.0385
4 | CGAGCCGC | 0.385
5 | CCAGGCGG | -0.0554
6 | GAGACAGA | -0.0347
7 | CGGCTTGA | 0.0356
8 | GCCTTTCC | 0.381
9 | AAAAAGGC | 0.249
10 | GGTTTATA | 0.0512
11 | GCCTTGCA | 0.33
12 | CCAGCGAA | -0.209
13 | GACCGTAC | -0.0763
14 | CCATATGG | 0.0408
15 | AAGTCTGT | -0.193
16 | AAAAGCCT | -0.0406
17 | AGAGGCAA | 0.0357
18 | GAAGTGTC | -0.0596
19 | TGCCGCAA | 0.333
20 | CAACGGAG | -0.0687
21 | AAAGGCAC | 0.392
22 | GGCGCCTA | 0.362

Row | Sequence | PBM E-score
23 | ACGGCATG | 0.422
24 | AGACGGAT | 0.14
25 | CATTGCCA | -0.0509
26 | CGTTTATA | 0.331
27 | AAATTTCT | -0.0455
28 | CACGGGGG | -0.208
29 | GCGCGCCA | 0.268
30 | CAGCTAAG | -0.153
31 | CTAATGCC | 0.221
32 | ATGACTGA | -0.164
33 | CGAGAAAG | -0.0578
34 | GCGGCCGA | 0.139
35 | GCCGTAGC | 0.444
36 | ATCGCCGG | 0.192
37 | CGGCGAAG | 0.292
38 | CTGGCGCA | -0.0136
39 | CGAGGCTC | 0.131
40 | AACATTCT | 0.215
41 | ATGCCACA | 0.243
42 | CCCCTGCC | -0.198
43 | ATGGCTAG | 0.0312
44 | CCGGCCGC | -0.018

Row | Sequence | PBM E-score
45 | AAACGCCG | 0.428
46 | GGCACTAA | 0.392
47 | CGCCGCCC | 0.346
48 | GTCGCAAC | -0.0752
49 | CTGCCAGC | -0.204
50 | ACCAGATG | -0.146
51 | ACCGCTCA | 0.0634
52 | ACGGCTCT | 0.454
53 | AGTCATTG | -0.381
54 | ACACGAAA | 0.0839
55 | GCAATGGC | -0.116
56 | ATCGCGCA | -0.0273
57 | GTCGCCGA | 0.0933
58 | AAACGCCA | 0.345
59 | ACCGTTCC | 0.15
60 | ACCAAGTG | -0.0911
61 | GACTAGCC | -0.194
62 | ACACGCCC | -0.181
63 | CTTTTTGC | 0.0819
64 | ATTGCCCG | -0.0444
65 | CTCAGAAG | -0.0989
66 | CACATCGG | -0.152

Row | Sequence | PBM E-score
67 | TCGGCAAA | 0.0291
68 | ATGGCAAA | 0.197
69 | CTAGACGA | 0.105
70 | AGCGCCAC | 0.13
71 | ATGGCGCG | 0.196
72 | CAAGTAAC | 0.0497
73 | ATATGGGC | -0.0537
74 | AAACGGCG | 0.481
75 | GGCACCAC | 0.324
76 | GGCGCCCA | 0.311
77 | GTCACGGA | -0.0129
78 | CGAGCCTA | -0.0212
79 | GTATATTA | 0.159
80 | CACGTAGG | -0.104
81 | ACTACGGC | 0.359
82 | AAGTCTGG | -0.218
83 | CTGTAGCC | 0.041
84 | CCGGCAGG | -0.17
85 | ATGCCTTA | 0.236
86 | GGTGGCAC | 0.147
